In the library only some 21% were active in any assay of this set; here they are far more common.
DT40 TDP1 CPT = growth inhibition of DT40 Tdp1-/-;hTDP1 cells with camptothecin (screen for TDP1 inhibitors); AID 686979; 420,000 compounds, 12% hits; chicken DT40 Tdp1-/-;hTDP1 cells + 20 nM CPT, ATP luminescence, 48 h; Potency, µM (highest dose often 46.2 µM), actives largely listed as inhibitors; further: nearly all actives have a fitted effect of over 55% in size
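Chicken DT40 Tdp1-/- cells complemented with human TDP1, 400 cells/well, exposed to compounds plus 20 nM camptothecin for at least 48 h at 37 C; viability read as ATP content by CellTiter-Glo luminescence.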
RORgamma inh = blocks mouse ROR gamma transcriptional activity; Drosophila S2 Gal4-RORgamma UAS-luciferase reporter, 20 h; Potency, µM (doses to about 53.6 µM), most hits filed as inhibitors; 310,000 compounds, 5.4% hits; further: nearly all actives have a fitted effect of over 60% in size
Target sequence (P51450 whole entry, looked up, the tested form may be a part): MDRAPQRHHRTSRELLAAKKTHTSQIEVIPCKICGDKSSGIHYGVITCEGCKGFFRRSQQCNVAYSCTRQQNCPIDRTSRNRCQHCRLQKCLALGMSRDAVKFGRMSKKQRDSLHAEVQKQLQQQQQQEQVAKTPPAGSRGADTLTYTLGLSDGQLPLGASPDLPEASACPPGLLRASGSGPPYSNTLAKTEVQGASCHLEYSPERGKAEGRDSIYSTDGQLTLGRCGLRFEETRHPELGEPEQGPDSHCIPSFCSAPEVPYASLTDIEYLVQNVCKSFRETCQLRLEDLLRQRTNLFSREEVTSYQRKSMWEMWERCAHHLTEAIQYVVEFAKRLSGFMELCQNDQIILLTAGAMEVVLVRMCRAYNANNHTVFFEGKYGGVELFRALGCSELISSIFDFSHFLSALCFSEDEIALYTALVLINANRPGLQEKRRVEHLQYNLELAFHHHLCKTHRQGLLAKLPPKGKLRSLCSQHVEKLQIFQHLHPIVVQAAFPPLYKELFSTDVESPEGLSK
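ROR gamma transcriptional activity was tracked as Gal4-UAS luciferase output in stably transfected Drosophila Schneider cells, with compound added 1 hr before 700 uM copper sulfate induction and a 20 hr ambient-temperature incubation.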
IL1B secr inh = inflammasome signaling inhibition, IL-1 beta readout | activity change, % at 57.5 µM | 360,000 compounds, 4.7% hits | THP-1 LPS/ATP IL-1B secretion, AlphaLISA, 16 h; stronger effect = lower value; in the data active means activity change below about -50%; inconclusive means mostly about -30% to -49%
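THP-1 cells pretreated 1 hr with compounds (up to 57.5 uM final), then stimulated with LPS (250 ng/mL final) plus ATP (1.25 mM final); secreted IL-1B measured by AlphaLISA after 16 hr, decreased signal indicating inhibition.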
VP16 counter = Gal4-VP16 reporter inhibition counter-screen; Drosophila S2 Gal4-VP16 UAS-luciferase, luminescence, 20 h; Potency, µM (highest dose often 53.6 µM), usual class: inhibitors; 310,000 compounds, 3.5% hits;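 further: Gal4-VP16 expression switched on by copper sulfate through the metallothionein promoter; nearly all actives have a fitted effect of over 50% in size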
TDP1 cell noCPT = qHTS for Inhibitors of human tyrosyl-DNA phosphodiesterase 1 (TDP1): qHTS in cells in absence of CPT; DT40 Tdp1-/- hTDP1 cells, no CPT, ATP luminescence, 48 h; Potency, µM (highest dose often 46.2 µM), usual class: inhibitors; 420,000 compounds, 15% hits; further: nearly all actives have a fitted effect of over 55% in size
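DT40 Tdp1-/-;hTDP1 cells, no CPT (DMSO vehicle only), 400 cells/well; compounds pin-transferred; ≥48 hr, 37 °C; CellTiter-Glo 30 min RT dark, luminescence read.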
ELG1 DNA repair = inhibitors of ELG1-dependent DNA repair in HEK293T cells. HEK293T ELG1-luciferase reporter, luminescence, 16 h; DNA damage induced by 5-fluorouridine. Potency, µM (doses to about 46.1 µM), most hits filed as inhibitors. 330,000 compounds, 2.3% hits. AID 504467; further: nearly all actives have a fitted effect of over 55% in size
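Step one: seed 2,000 cells per well. Step two: pin-transfer compound or DMSO alongside 5-fluorouridine. Step three: incubate 16 hr, 37 °C, 5% CO2. Step four: add ONE-Glo, wait 30 min, read luminescence.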
Numbers stand for hits; . = inactive; ? = inconclusive; / = no result shown; [ ] = remark or other dose. Unless noted, the call rests on the fitted dose curve; in most records, active means well fitted curve in the direction sought with a large enough effect; inconclusive means small, poorly fitted or top-dose-only effect, or another doubt; inactive means no such curve, though single readings can be large; an effect the other way counts as inactive or inconclusive.

SMILES	DT40 TDP1 CPT	RORgamma inh	IL1B secr inh	VP16 counter	TDP1 cell noCPT	ELG1 DNA repair
CSc1ccccc1NC(=O)CN(C)Cc1c(O)ccc2ccccc12	?	?	.	.	23µM	.
COc1ccc2c(c1)c1c(c(=O)n(-c3ccccc3C)c(=O)n1C)n2C	.	/	/	/	.	/
O=C(CCS(=O)(=O)c1ccccc1)Nc1nc2cc3c(cc2s1)OCCO3	?	.	?	?	?	?
O=C1NC(=O)C(CC(=O)N(c2ccccc2)C2(C(=O)NC3CCCC3)CCCCC2)N1 (stereo not drawn)	.	.	.	.	.	.
COc1cc(OC)cc(-c2nc3nc(C)c(CCC(=O)Nc4ccc(C)cc4C)c(C)n3n2)c1	.	/	/	/	.	/
Cc1nc(C)n(CC(=O)NCC2Cc3cc(-c4cccc(OC(F)(F)F)c4)ccc3O2)n1 (stereo not drawn)	.	/	/	/	0.0184µM	/
O=C(CSc1nc2ccccc2nc1N1CCOCC1)N1CCN(c2ccccc2)CC1	21µM	.	.	.	12µM	?
COc1c(C(=O)Nc2nnc(C3CC3)s2)csc1Cl	.	.	.	?	.	?
CCOc1ccccc1N1CN(C2CCCCC2)CNC1=S	.	3.2µM	.	14µM	.	.
CC(C)c1c(O)nc(SCC(=O)N2CCCCC2)[nH]c1=O	.	.	.	.	.	.
O=C(CN1C(=O)C2CCCCN2c2ccc(C(=O)N3CCCC3)cc21)NCc1ccccc1 (stereo not drawn)	.	/	/	/	?	/
O=C(Nc1ccccc1Oc1ccccc1)c1cnccn1	.	.	.	.	.	.
O=C(CN(Cc1ccccc1)S(=O)(=O)c1ccc2c(c1)OCCO2)N/N=C/c1ccc(F)cc1	.	.	-56	.	.	.
Cc1cccc(NC(=S)NNC(=O)c2csc3c2CCCC3)c1	?	?	.	.	?	?
Cc1c(Cl)cccc1NC(=O)CSCC(N)=O	.	.	.	.	.	.
CCCCC(c1nnnn1CC1CCCO1)N1CCN(c2cc(Cl)ccc2C)CC1 (stereo not drawn)	?	.	.	.	16µM	?
O=C(Nc1ccc(Cl)c(Cl)c1)c1cccnc1	?	.	.	.	?	?
N#Cc1c(NC(=O)c2cc3nc(-c4ccc(Br)cc4)cc(C(F)(F)F)n3n2)sc2c1CCCC2	.	/	/	/	.	/
CCN1CCN(CCNC(=O)c2ccc3c(c2)N(Cc2cccc(Cl)c2)C(=O)c2ccccc2S3=O)CC1 (stereo not drawn)	.	.	-55.4	.	.	?
NNC(=S)NCCc1ccccc1	?	3.5µM	.	10µM	?	.
Cc1ccc2c(c1C)-c1c(ccc(C)c1C)C(=O)C2=O	0.92µM	/	-85.3	/	1.03µM	/
Cc1cnn(C(=S)NCC2CCCO2)c1 (stereo not drawn)	.	14.1µM	.	?	.	?
CCOC(=O)c1cc(C#N)c(N2CCN(c3ccccn3)CC2)nc1-c1ccccc1	?	.	.	.	21µM	?
CCc1ccc(-n2nc(CO)c(C(=O)NCc3ccccc3OC)n2)cc1	.	/	/	/	.	/
COC(C/C=C\[C@H](O)COCc1ccccc1)OC	.	/	.	/	.	/
SMILES	DT40 TDP1 CPT	RORgamma inh	IL1B secr inh	VP16 counter	TDP1 cell noCPT	ELG1 DNA repair
COc1ccc(-c2ccc(/C=N/NC(=O)Cc3nnc(N)s3)o2)cc1Cl	?	.	.	.	18.4µM	.
COc1ccc(CCNC(=O)c2nc(SCc3ccccc3F)ncc2Cl)cc1OC	18µM	/	/	/	23µM	/
COc1cc2[nH]c(C(=O)NCCc3ccccc3)cc2c(OC)c1OC	.	.	?	.	?	.
COc1ccc(Oc2ncc3nc(-c4cn(C)c5ccccc45)c(=O)n(C)c3n2)cc1	.	.	/	.	.	/
O=C(/C=C/c1ccc(O)c(O)c1)OC1C[C@](O)(C(=O)O)C[C@@H](O)[C@H]1O (stereo partly drawn)	/	.	/	.	/	/
COc1ccc(C(=O)C(C)OC(=O)C2CC3CCCC(C2)C3=O)cc1 (stereo not drawn)	?	/	.	/	?	/
Cc1[nH]nc(Nc2ccc(Br)cc2)c1[N+](=O)[O-]	21µM	.	.	.	18µM	?
C#CCN1C(=O)C(O)(c2c(C)[nH]c3ccccc23)c2ccccc21 (stereo not drawn)	4.61µM	.	.	.	3.26µM	.
O=C(c1ccco1)N1N=C(c2ccncc2)CC1(O)C(F)(F)F (stereo not drawn)	.	.	.	.	.	.
Cc1cccc(C)c1-n1nnnc1C1(C)CCC(=O)N1CC(F)(F)F (stereo not drawn)	.	/	.	/	?	/
CC(=O)c1cccc(NC(=O)c2ccc3c(c2)CCN3S(=O)(=O)c2ccccc2)c1	15µM	?	.	13µM	21µM	?
COc1ccc(-c2noc(CCC(=O)Nc3cc(Cl)c(OC)cc3OC)n2)cc1	?	.	.	.	18.4µM	.
CCc1ccc(C(=O)C(C)OC(=O)Cc2n[nH]c(=O)c3ccccc23)cc1 (stereo not drawn)	6.5µM	.	.	.	7.3µM	.
Cc1cc(Cl)c(S(=O)(=O)N2CCN(c3ccc(F)cc3)CC2)cc1OCC(=O)NC1CCCCC1	12µM	.	-75	.	8.2µM	8.2µM
COc1ccc(C(CNC(=O)Cc2cc(OC)c(OC)c(OC)c2)N2CCCC2)cc1 (stereo not drawn)	.	.	.	.	.	.
N#CC(=C(c1ccccc1)c1ccccc1)c1ccccc1	.	/	.	/	?	/
CN(C)CCCN1C(=O)c2cccc3cccc(c23)C1=O	?	.	-89	.	?	.
O=C(O)CNS(=O)(=O)c1c(Cl)cccc1Cl	.	.	.	.	.	.
CO/N=C/C(=N\Nc1ccc(C)cc1)C(=O)c1ccc(OC)cc1	4.1µM	.	.	.	3.3µM	?
CCOc1ccc(NC(=O)c2ccc(F)c(S(=O)(=O)N(Cc3ccc(C(=O)OC)cc3)Cc3ccc(OC)c(OC)c3)c2)cc1	.	/	/	/	.	/
COc1ccc(NC(=O)Cn2c(=O)cnc3ccccc32)cc1S(=O)(=O)N1CCCCC1	.	/	.	/	.	.
Cc1ccc(C)c(NC(=S)Nc2ncccc2C)c1	?	3.5µM	.	?	?	?
Cc1ccc2c(c1)[C@H]1[C@H](CO2)[C@H](c2ccccc2)[C@]2(C)C(=O)N(Cc3ccc(F)cc3)CC(=O)N12	?	/	?	/	21µM	?
CCOc1ccc(S(=O)(=O)NCCc2c(C)[nH]c3c(Cl)cccc23)cc1C	23µM	/	/	/	?	/
CCCCCCCCCCCCOCC1CO1 (stereo not drawn)	/	.	/	.	/	/
Cc1ccc(C)c(NC(=O)Cn2c(=O)n(CC3CCCO3)c(=O)c3ccccc32)c1 (stereo not drawn)	.	/	/	/	?	/
CCOc1ccc2nc(N3CCCC(C(=O)Nc4ccc(OC)cc4)C3)sc2c1 (stereo not drawn)	15µM	/	/	/	12µM	/

High-throughput results as filed in PubChem BioAssay.
